# PNC inhibitor: inhibitors of perinucleolar compartment assembly. PC3M PTB-GFP, PNC prevalence imaging, 16 h; stronger effect = lower value. hit rate 3.1% among 140,000. AID 2417. activity change (PNC), negative = inhibition, % at 10 µM;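 active = readout at or below -70, meaning at least 70% loss of cells showing the perinucleolar compartment, a nuclear body marking cancer cells; inconclusive = readout between -30 and a set limit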
#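 Compounds are pinned in duplicate onto adhered PC3M cells stably expressing GFP-tagged PTB and incubated 16 h at 37 C. Cells are then fixed, nuclei stained with Hoechst, and PNC-positive cells counted.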
# ALDH1A1 inh: blocks purified human ALDH1A1 activity | hit rate 7.3% among 220,000 | Purified ALDH1A1, NADH fluorescence, propionaldehyde substrate | Potency, µM (titrated, usually from 75.3 µM), usual class: inhibitors | AID 1030
# HPGD inh: blocks human HPGD enzyme activity; Potency, µM, most hits filed as inhibitors; purified HPGD, NADH fluorescence kinetic, PGE2 substrate; hit rate 4.3% among 150,000; AID 894; P15428
# Target sequence (P15428 whole entry, looked up): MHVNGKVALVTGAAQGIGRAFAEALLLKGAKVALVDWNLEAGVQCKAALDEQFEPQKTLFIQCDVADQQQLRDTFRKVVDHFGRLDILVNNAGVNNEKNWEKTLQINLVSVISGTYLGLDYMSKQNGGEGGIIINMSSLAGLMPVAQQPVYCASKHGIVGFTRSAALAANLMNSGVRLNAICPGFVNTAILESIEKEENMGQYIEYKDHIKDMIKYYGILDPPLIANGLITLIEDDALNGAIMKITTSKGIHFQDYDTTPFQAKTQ
#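 20 nM HPGD preincubated 15 min at room temperature with compound in 50 mM Tris-HCl pH 8, 0.01% Tween 20. Started with 1 mM NAD+ and 30 uM prostaglandin E2; NADH fluorescence (360/450 nm) read 5 times over 30-s intervals, last minus first.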
# Numbers stand for hits; 0 = inactive; ? = inconclusive; - = not tested or not shown; [ ] = dose if it differs, or a comment. Compounds with a hit are over-represented: about 11% of the library has one in this group of screens. Unless noted, calls come from the whole dose curve; as a rule, active = well fitted inhibition curve with a large enough effect (not every such curve was filed as active); inconclusive = small, poorly fitted or top-dose-only effect, or another doubt; inactive = no such curve, though single readings can be large or run the other way.
SMILES,PNC inhibitor,ALDH1A1 inh,HPGD inh
CC1(C)CC(=O)C(C(C2=C(O)CC(C)(C)CC2=O)c2cccnc2)C(=O)C1 (configuration not stated),?,14.1µM,0
CCN=C(NCC)SC1CC(=O)N(c2ccccc2)C1=O (configuration not stated),0,0,0
O=C(COC(=O)c1c(Cl)cccc1Cl)NC1CCCCC1,-,0,-
C[N+]1(CN2C(=O)C3C4C=CC(C4)C3C2=O)CCCCC1 (configuration not stated),-,0,-
Cn1c(SCC(=O)N/N=C/C=C\c2ccco2)nc2ccccc21,?,5.97µM,20µM
CCOC(=O)C1CCN(Cc2cn(C)nc2-c2ccc(Oc3ccccc3)cc2)CC1,-,0,-
COc1ccc(OC)c(N/C=C2/CCCCC2=O)c1,0,?,18µM
Cc1cccc(OCc2n[nH]c(=S)o2)c1,-82,?,0
Cc1ccc(S(=O)(=O)/C(C#N)=C/c2c(Oc3ccc(Cl)cc3)nc3c(C)cccn3c2=O)cc1,0,0,0
CC(C)N1CCNCC1,-,0,-
CC(C(=O)NC(C)(C)C)N(Cc1cccs1)C(=O)CCN1CCc2ccccc21 (configuration not stated),-,0,-
COC(=O)c1sccc1NC(=S)N1CCCCC1,0,7.9µM,?
COc1cc(-c2nnc(SCc3cc(=O)oc4cc(C)ccc34)o2)cc(OC)c1OC,0,6.3µM,?
CC(=O)Nc1ccc(S(=O)(=O)Nc2nc3ccccc3nc2Nc2ccccc2)cc1,0,0,0
CC(C)N(c1ccccc1)c1ccc(NC(=O)CCl)cc1,-,0.398µM,-
O=C(Nc1ccc(Cl)cc1)N1CCCN(c2ccc(C(F)(F)F)cc2[N+](=O)[O-])CC1,-,0,-
CSc1nc(-c2ccccc2)nc(N2CCN(C)CC2)c1C(C)=O,0,0,0
O=C(NCCCCCCNC(=O)ON=C1CCCCC1)ON=C1CCCCC1,-,0,0
O=C(N/N=C/C=C\c1ccccc1[N+](=O)[O-])c1cccs1,0,?,0
OCCN1CCN(CC(O)C(F)(F)F)CC1 (configuration not stated),-,0,-
Cc1cc(C(=O)N[C@@H](c2ccccc2)[C@]2(C)C[C@H]2[C@@H](C)C(=O)Nc2ccc3ccccc3c2)n(C)n1,-,?,0
O=C(CSc1ncnc2c1oc1ccccc12)N1CCc2ccccc2C1,0,0,3.98µM
CCN1CCN(c2c(Cl)cccc2NC(=O)c2ccc([N+](=O)[O-])cc2)CC1,-,0,-
O=C(CSc1nnnn1-c1ccc(F)cc1)NC1CCCCC1,0,?,0
CCOCCCNC(=O)C(c1ccc(C)cc1)N(Cc1ccc2c(c1)OCO2)C(=O)CNC(C)=O (configuration not stated),-100,0,0
SMILES,PNC inhibitor,ALDH1A1 inh,HPGD inh
O=C(NC(NC(=S)Nc1c(Cl)cc(Cl)cc1Cl)C(Cl)(Cl)Cl)OCc1ccccc1 (configuration not stated),0,3.5µM,0
c1coc(CN=C2NC(=NCc3ccco3)c3ccccc32)c1,0,25µM,0
COc1cccc(C=NCC(C)N=Cc2cccc(OC)c2O)c1O (configuration not stated),?,0,0
O=[N+]([O-])c1ccc(/C=N/n2c(C3CCCCC3)n[nH]c2=S)cc1,0,0,4.5µM
N#C/C(=C(\O)C(=O)O)c1ccc(-c2cccc3ccccc23)cc1,-,0[13.5 µM],0
CC(=O)OC[C@H]1O[C@@H](O/N=C2/[C@H]3O[C@@H]3[C@@H](O)[C@H]3[C@H]2CCn2c(=O)n(-c4ccccc4)c(=O)n23)[C@H](OC(C)=O)[C@@H](OC(C)=O)[C@@H]1OC(C)=O,-,0[13.5 µM],-
CCN(CC)C(=O)CCCOc1ccc(Cl)cc1Cl,0,0,25µM
Cc1ccc(C)c(NC(=S)NC(NC(=O)OCc2ccccc2)C(Cl)(Cl)Cl)c1 (configuration not stated),0,0,0
O=C(CSc1ccc2nnc(-c3ccncc3)n2n1)Nc1nccs1,-,0,-
CCc1sc(/C=C(/C#N)C(N)=S)cc1[N+](=O)[O-],-,2.24µM,-
O=C(Nc1cccc2ccccc12)c1cc2c(cc1Br)OCO2,-,0,-
NCCC[C@@H](CC(=O)N[C@@H]1CCNC[C@H]1C(=O)N[C@H](CC(=O)N[C@@H](CCC(=O)O)CC(=O)O)Cc1c[nH]c2ccccc12)NC(=O)C[C@H](Cc1ccccc1)NC(=O)[C@@H]1CNCC[C@H]1N,-,0,0
COc1ccccc1-c1nnc(NC(=O)OCC(C)C)s1,0,?,0
COC(=O)c1ccc(CN2CCN(C(C)C)C(CCO)C2)cc1 (configuration not stated),-,0,-
CC(C)C(=O)NC(=S)Nc1ccccn1,0,?,-
CN(C)C(=O)c1cc(C(=O)c2ccccc2Cl)c[nH]1,-,7.9µM,-
Cn1cccc1C(=O)N1CCC[C@@]2(CCN(Cc3ccc(C#N)cc3)C2)C1,-,?,0
Cc1cc(-c2nc3c4c5c(sc4[nH]c(=O)n3n2)CCC5)c(C)o1,0,0,20µM
CCOC(=O)CC(=O)CSc1ncnc2c1oc1ccccc12,0,0,14.1µM
O=[N+]([O-])c1ccc(OCc2cnc(Cl)s2)c([N+](=O)[O-])c1,-,0,-
CC(C)C(=O)Nc1cccc(C(=O)Nc2ccccc2C(=O)O)c1,0,0,0
N#Cc1c(NC(=O)C2CC2)sc2c1CCCCC2,0,?,0

# High-throughput results from PubChem BioAssay.
